Data on 15 compounds can be found in PubChem BioAssay (NCI).

Compounds without any hit were thinned out: in the full panel of roughly 83,000, 20% have a hit.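 Plates (96-well) were seeded with cells, treated with compound at one concentration, and incubated for 48 hours before percent growth was determined.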 Values without a mark were called inactive. Calls of active or inactive are those of the source. Rule for the calls: active = growth percent below 10; inactive = the rest.

Test systems include NCI-H23 lung; NCI-H226 lung; NCI-H322M lung; HOP-62 NSCLC; NCI-H460 lung; NCI-H522 lung; A549/ATCC NSCLC; 786-0 renal; COLO 205 colon.
What all share (assay): NCI-60 one-dose screen, 48 h (100 = growth as untreated, 0 = no growth, -100 = all killed)
Holding throughout (conditions): 10 µM unless noted

For the compound `CCCCCN(CCCCC)C(=O)C(CCC(=O)O)NC(=O)c1ccc(Cl)c(Cl)c1` (stereo not given), the growth in the assay on NCI-H23 lung is 105%; in the assay on NCI-H226 lung it was 92.6%; with NCI-H322M lung, 102%; in the assay with HOP-62 NSCLC, 102%; with NCI-H460 lung it was 106%; in the assay with NCI-H522 lung it was 110%. The growth is 85% with A549/ATCC NSCLC, 106% in the assay with 786-0 renal and 120% in the assay on COLO 205 colon.

Turning to `COc1cccc(C2C(C#N)=C(N)Oc3cc4c(cc32)OCO4)c1` (stereo not given), the growth was 9.81% (active) in the assay with NCI-H23 lung; -7.07% (active) in the assay on NCI-H226 lung; 37.6% with NCI-H322M lung; 22.7% with HOP-62 NSCLC; 7.64% (active) with NCI-H460 lung; 11.5% in the assay with NCI-H522 lung. Moreover, the growth in the assay on A549/ATCC NSCLC is 21.4%; in the assay on 786-0 renal it was 29.9%; with COLO 205 colon, -47.1% (active).

Turning to `COc1ccc(CNc2c3ccccc3nc3ccccc23)cc1F`, the growth is 27% in the assay on NCI-H23 lung; 43% with NCI-H226 lung; 31.6% in the assay with NCI-H322M lung; 44.5% in the assay with HOP-62 NSCLC; 6.34% (active) in the assay with NCI-H460 lung; 36.2% in the assay with NCI-H522 lung. The growth is 22.8% in the assay with A549/ATCC NSCLC, 26% with 786-0 renal and 8.7% (active) in the assay with COLO 205 colon.

Turning to `O=C(Nc1cccc(N=Cc2c(O)ccc3ccccc23)c1)c1ccccc1`, the growth in the assay with NCI-H23 lung was 95.8%; in the assay on NCI-H226 lung, 94.1%; with NCI-H322M lung, 95%; in the assay on HOP-62 NSCLC, 86.9%; in the assay with NCI-H460 lung, 111%; with NCI-H522 lung, 76.8%. Also, the growth is 94.7% in the assay with A549/ATCC NSCLC, 93.4% in the assay with 786-0 renal and 105% in the assay with COLO 205 colon.

Consider `CCCCSc1ncnc2c1ncn2C1CCCCO1` (stereo not given), for which the growth is 106% in the assay on NCI-H23 lung; 107% in the assay on NCI-H226 lung; 114% in the assay with NCI-H322M lung; 105% in the assay on HOP-62 NSCLC; 111% with NCI-H460 lung; 106% in the assay with NCI-H522 lung. The growth in the assay with A549/ATCC NSCLC is 105%; in the assay on 786-0 renal it was 97.9%; in the assay on COLO 205 colon, 108%.

For `O=C1Nc2ccccc2/C1=C\c1nc(C2CCN(S(=O)(=O)c3ccc(F)cc3)CC2)n2ccccc12`, the growth with NCI-H23 lung is 42%; in the assay with NCI-H226 lung it was 41.2%; with NCI-H322M lung, 55.5%; in the assay with HOP-62 NSCLC, 47.8%; in the assay on NCI-H460 lung, 65%; with NCI-H522 lung, 16.5%. The values for the growth in the assay on A549/ATCC NSCLC, in the assay with 786-0 renal and in the assay on COLO 205 colon were 68.1%, -3.81% (active) and 79.1%, respectively.

For `CCC(=O)NC1=C(Cl)C(=O)C(NC(=O)CC)=C(Cl)C1=O`, the growth was 94% in the assay with NCI-H23 lung; 113% in the assay with NCI-H226 lung; 107% with NCI-H322M lung; 111% in the assay with HOP-62 NSCLC; 108% with NCI-H460 lung; -82.7% (active) with NCI-H522 lung. Further, the growth in the assay with A549/ATCC NSCLC is 103%; with 786-0 renal, 105%; with COLO 205 colon, -91.4% (active).

With `COc1ccc2c(c1)OC1=C(C(=O)OC1)C2c1cc(OC)c2c(c1)OCCO2` (stereo not given), the growth is 16.2% with NCI-H23 lung; -13.6% (active) in the assay on NCI-H226 lung; 44.3% in the assay on NCI-H322M lung; 24.1% with HOP-62 NSCLC; 6.93% (active) in the assay on NCI-H460 lung; -10.7% (active) with NCI-H522 lung. Also, the growth in the assay on A549/ATCC NSCLC was 18%; with 786-0 renal, 21.4%; in the assay with COLO 205 colon, -69.6% (active).

As for `CCCCCCCCCCCCCCCCCC(=O)[O][Sn]([CH2]CCC)([CH2]CCC)[CH2]CCC`, the growth with NCI-H23 lung was -81.7% (active); in the assay on NCI-H226 lung, -74.6% (active); in the assay with NCI-H322M lung, -91.4% (active); in the assay on HOP-62 NSCLC, -89.5% (active); in the assay with NCI-H460 lung, -88.9% (active); in the assay with NCI-H522 lung, -54.3% (active). Further, the growth in the assay on A549/ATCC NSCLC is -84.1% (active); in the assay with 786-0 renal it was -100% (active); in the assay on COLO 205 colon it was -80.9% (active).

In the case of `CC(C)CCSc1nc(-c2ccc(F)cc2)c(C#N)c(N2CCN(C)CC2)n1`, the growth with NCI-H23 lung was 91.5%; in the assay with NCI-H226 lung it was 96.8%; in the assay on NCI-H322M lung, 87.8%; in the assay with HOP-62 NSCLC it was 85.2%; with NCI-H460 lung it was 88.8%; in the assay with NCI-H522 lung it was 59%. In addition, the growth in the assay on A549/ATCC NSCLC is 65%; with 786-0 renal, 65.6%; in the assay on COLO 205 colon, 84.6%.

For `CCC1N=C(N)N=C(N)N1c1ccc(Cl)cc1` (stereo not given), the growth with NCI-H23 lung was 89.4%; with NCI-H226 lung, 96.5%; in the assay with NCI-H322M lung, 90.4%; in the assay with HOP-62 NSCLC, 102%; with NCI-H460 lung, 39.1%; with NCI-H522 lung it was 90.9%. Also, the growth was 38% in the assay on A549/ATCC NSCLC, 58.6% with 786-0 renal and 121% in the assay on COLO 205 colon.

In the case of `O=C(Nc1cccc(Cl)c1)Nc1ccccc1Cl`, the growth in the assay with NCI-H23 lung is 73.1%; in the assay on NCI-H226 lung, 108%; in the assay on NCI-H322M lung it was 99.8%; in the assay on HOP-62 NSCLC it was 101%; in the assay with NCI-H460 lung it was 86%; in the assay on NCI-H522 lung, 42.6%. Also, the growth was 80.8% in the assay with A549/ATCC NSCLC, 82.1% in the assay with 786-0 renal and 121% in the assay on COLO 205 colon.

Regarding `CCCCCCCCCCCCCC1=NC(C)(C)CN1C(C)C`, the growth with NCI-H23 lung is -4.87% (active); in the assay with NCI-H226 lung, 2.64% (active); in the assay with NCI-H322M lung, 55.3%; in the assay with HOP-62 NSCLC, -79.7% (active); in the assay with NCI-H460 lung, -52.2% (active); with NCI-H522 lung it was -61.7% (active). For the same compound, the growth is -50.2% (active) in the assay on A549/ATCC NSCLC, -86.2% (active) in the assay on 786-0 renal and -62.9% (active) in the assay with COLO 205 colon.

As to `CCOC(=O)CCN(CCC(=O)OCC)c1ccccc1`, the growth was 101% in the assay on NCI-H23 lung; 98.4% with NCI-H226 lung; 110% with NCI-H322M lung; 86% with HOP-62 NSCLC; 111% with NCI-H460 lung; 89.8% in the assay with NCI-H522 lung. Besides, the growth in the assay with A549/ATCC NSCLC was 99.6%; in the assay on 786-0 renal, 105%; in the assay with COLO 205 colon, 93.7%.

For the compound `CCCCCCCOc1cccc(/C=C2\N=C3SCCCN3C2=O)c1`, the growth was 97.3% with NCI-H23 lung; 93.7% in the assay on NCI-H226 lung; 101% with NCI-H322M lung; 108% with HOP-62 NSCLC; 103% with NCI-H460 lung; 62.3% with NCI-H522 lung. Further, the growth was 91.8% in the assay on A549/ATCC NSCLC, 92.5% with 786-0 renal and 92.9% with COLO 205 colon.
